Values joined by “and” are separate entries in the source; they are usually repeats but may differ in a detail not shown here. Equal values may be shown once. This is part of a sample that, as a whole, favours compounds with a hit. Of some 83,000 tested, about 20% had one in any assay.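 Note: values are percent growth. 100 is the growth of untreated cells, values between 100 and 0 indicate rising inhibition; between -100 and 0 indicates cell death.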 Active and inactive are the calls of the source.

The assay has as its system NCI-H522 lung. The assay can be described thus: NCI-60 one-dose screen, 48 h (100 = growth as untreated, 0 = no growth, -100 = all killed). The conditions noted are these: 10 µM unless noted. The procedure:
Growth inhibition of the NCI-H522 human Non-Small Cell Lung tumor cell line is measured as a screen for anti-cancer activity. Cells are grown in 96 well plates and exposed to the test compound for 48 hours. Compounds are tested at a single concentration, which is 10^-5 M for most compounds. The reported endpoint is percent growth (GI% or GIPRCNT), where numbers from 0 - 100% represent growth inhibition, and numbers from -100% - 0 represent cell death. For example, a value of 40 represents 60% growth inhibition. A value of 0 means no net growth occurred over the course of the experiment. A value of -40 indicates 40% of cells at the beginning of the experiment died by the end of the experiment. A value of -100 means all cells are dead at the end of the experiment.
NCI-60 Human Tumor Cell Lines Screen was performed using the standard one-dose NCI protocol, which is described in more detail at https://dtp.cancer.gov/discovery_development/nci-60/default.htm.
Compounds with GIPRCNT values below 10 were considered active. Activity score was based on GIPRCNT using the following formula: […]
Score is 0 for GIPRCNT values of 100 or above, 50 for GIPRCNT values of 0, and 100 for GIPRCNT values of -100.
Take `C[C@]12CCc3sc(Nc4ccc(F)cc4F)nc3C1=CC[C@@H]1[C@@H]2CC[C@]2(C)C(=O)CC[C@@H]12`: the growth is 42.6% (inactive).
As to `C[C@]12CC[C@H]3[C@@H](CC=C4c5nc(N)sc5CC[C@@]43C)[C@@H]1CC[C@@H]2O`, the growth is 89.7% (inactive).
On to `COc1cc(C2C3=C(CCCC3=O)N(CCO)c3cc4c(cc32)CCC4)cc(OC)c1OC` (stereo not given), for which the growth was 62.7% (inactive).
With `CCN(CC)CCn1c(=O)n(C)c2ccccc21`, the growth was 108% (inactive).
Next, `C=CC[PH+](c1ccccc1)c1ccccc1.C=CC[PH+](c1ccccc1)c1ccccc1.[Pt+2].[S-]c1nc2ccccc2[nH]1.[S-]c1nc2ccccc2[nH]1`: -44.2% (active).
Turning to `N#CC(NC(=O)CCl)=C(Cl)Cl`, the growth was -84.4% (active).
Turning to `CC1=CC(=Nc2ccc(N(CCCl)CCCl)cc2)C=C(C)C1=O`, the growth was -87.2% (active).
For `COc1ccc(N)cc1OC`, the growth is 103% (inactive).
Under `Cc1c2ccncc2c(C)c2c1[nH]c1ccccc12` stands -50.6% (active); under `O=C(NC1=NCC[Se]1)c1ccccc1O`, 60.9% (inactive); under `Nc1nc(=S)nc(N)[nH]1`, 75.5% (inactive).
Consider `CC[PH+](CC)CC.O=COC1OC([S-])C(OC=O)C(OC=O)C1OC=O.[Au+]` (stereo not given), for which the growth was -75% (active).
As for `CCCn1cc2c3c(cccc31)[C@H]1C[C@@H](C)CN(C)[C@@H]1C2`, the growth was 85.9% (inactive).
`Cc1cc(Br)c([N+](=O)[O-])cc1[N+](=O)[O-]`: the growth is -28% (active).
Take `N#CCc1ccc(CC#N)cc1`: the growth is 91.5% (inactive).
Next, `CC(C)CCC1C(=O)NC(=O)NC1=O`: 79.4% (inactive); `O=C(O)c1ccc(=O)[nH]c1`: 101% (inactive) and 99.9% (inactive); `CC[C@H](C)[C@H](NC(=O)[C@H]1CCCCN1C)C(=O)N(C)[C@H](C(=O)NC12CC(C(=O)N[C@@H](Cc3ccccc3)C[C@H](C)C(=O)OC)(C1)C2)C(C)C`: 74.2% (inactive).
For the molecule `Oc1ccccc1C=NCCN=Cc1ccccc1O`, the growth was 92.3% (inactive).
As for `O=S(OO)c1cc(Cl)c(O)c(Cl)c1` (stereo not given), the growth is 102% (inactive).
Consider `N#CCC(=O)c1ccccc1`, for which the growth was 102% (inactive).
With `Cc1cc[c-]cc1.Fc1c[c-]c(-c2ccccn2)c(F)c1.[Pt+2].c1ccc([PH+](c2ccccc2)c2ccccn2)cc1`, the growth was 64.4% (inactive).
On to `O=[N+]([O-])c1c(Cl)cc(Cl)c([N+](=O)[O-])c1Cl`, for which the growth was 36.6% (inactive).
Regarding `C/C(=C\c1ccn(-c2ccc(N)cc2F)n1)[C@@H]1C[C@@H]2O[C@]2(C)CCC[C@H](C)[C@H](O)[C@@H](C)C(=O)C(C)(C)[C@@H](O)CC(=O)O1`, the growth was 10.2% (inactive).
For the molecule `CSc1cc(/C=C(\C)[C@@H]2C[C@@H]3O[C@]3(C)CCC[C@H](C)[C@H](O)[C@@H](C)C(=O)C(C)(C)[C@@H](O)CC(=O)O2)n(CCNC(=O)OC(C)(C)C)n1`, the growth was 63.1% (inactive).
On to `CN1CCc2cc3c(cc2C1O)OCO3` (stereo not given), for which the growth was -63.4% (active) and 109% (inactive).
Under `Cc1cc(N(CCCl)CCCl)ccc1/C=N\NC(=O)c1cccnc1` stands 82.3% (inactive) and 105% (inactive); under `CC[C@H](C)[C@H](NC(=O)C12CC(NC)(C1)C2)C(=O)N(C)[C@H](C[C@@H](OC(C)=O)c1nc(C(=O)N[C@@H](Cc2ccccc2)C[C@H](C)C(=O)OC)cs1)C(C)C`, -23.9% (active); under `Cc1cc(C(C)(C)C)ccc1O`, 102% (inactive).
Next, `CC1(C)C2CCC1(CS(=O)(=O)O)C(=O)C2` (stereo not given): 95.4% (inactive) and 107% (inactive); `Cc1cc(N(CCCl)CCCl)ccc1C=Nc1ccc(-c2csc(-c3ccccc3)n2)cc1`: 102% (inactive).
Regarding `O=[N+]([O-])c1cc(Br)c(O)c(Br)c1`, the growth is 92.7% (inactive).
Under `CC[C@H](C)[C@H](NC(=O)CN(C)C)C(=O)N(C)[C@H](C[C@@H](OC(C)=O)c1nc(C(=O)NC23C4C5C2C2C3C4C52C(=O)OC)cs1)C(C)C` (stereo not given in full) stands 24.1% (inactive); under `CCCCCCCCCCCCCCCC[N+](C)(C)C`, -57.9% (active) and -39.7% (active); under `CN1CCC2(CC1)C(C#N)C(=O)NC(=O)C2C#N` (stereo not given), 110% (inactive).
`CN(C)c1ccc(N)cc1`: the growth was 85.1% (inactive).
Next, `Cc1ccc(C(=O)O[C@H](C(=O)O)[C@H](OC(=O)c2ccc(C)cc2)C(=O)O)cc1`: 119% (inactive); `CC1(C)N(Nc2ccccc2)C(=O)C2CCCN21` (stereo not given): 53.2% (inactive); `CCC(Br)(CC)C(=O)NC(N)=O`: 105% (inactive).
As for `COc1ccc2c(c1)C1(C)CCN(C)CC(C1)C2O` (stereo not given), the growth was 90.2% (inactive).

For the origin of these results see PubChem BioAssay (NCI).
